In PubChem BioAssay (NCATS):
“And” between values parts separate entries of the source, which are not always exact repeats. Equal entries are not always repeated. Inconclusive results are not listed. Entries that show only a call come without a potency. The source made the active and inactive calls. Calls follow the shape of the full dose curve.

Tests used:
[1] = Cytotoxicity counterscreen for inhibitors of SARS-CoV-2 cell entry (AID 1645845); conditions: cell viability (SARS-CoV-2 entry assay cells); series mostly up to 57.1 µM; also: nearly all actives have a fitted effect of over 50% in size
In short: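 48 h compound treatment (after 1 h preincubation), HEK293-ACE2 cells, 37 C/5% CO2; ATP luminescence endpoint; normalized to cell wells and media blanks.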

[2] = Primary qHTS to identify inhibitors of SARS-CoV-2 cell entry (AID 1645846); conditions: SARS-CoV-2 pseudovirus cell entry assay, luminescence; activity change, negative = inhibition: at 57.1 µM (top of the series) unless noted; series mostly up to 57.1 µM; also: nearly all actives have a fitted effect of over 45% in size
In short: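 Using luciferase-reporting pseudoviruses carrying Wuhan-Hu-1 spike, the screen tracks entry into stably ACE2-expressing cells over 48 hr. Activity is expressed relative to spike particles versus particles lacking any fusion protein.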

[3] = VSVG counterscreen qHTS to identify inhibitors of SARS-CoV-2 cell entry (AID 1645847); conditions: VSV-G pseudotyped particle entry, luciferase; series mostly up to 57.2 µM; also: nearly all actives have a fitted effect of over 65% in size
In short: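 Entry of VSV-G pseudotyped particles into human ACE2-expressing HEK293 cells was measured by luciferase luminescence 48 h after infection, with compound added 1 h beforehand.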
Potency is read from the fitted curve at half-maximal effect.

Compound	Potency [1]	Potency [2]	activity change, negative = inhibition [2]	Potency [3]
Nc1cc(-c2ccncc2)c[nH]c1=O	inactive	inactive	–	–
CN/C(=C\[N+](=O)[O-])NCCSCc1ccc(CN(C)C)o1	inactive	inactive	–	–
Cc1cccc(C)c1OCC(C)N (stereo not given)	inactive	–	-0.301%	–
CN(C/C=C/C#CC(C)(C)C)Cc1cccc2ccccc12	inactive	–	-3.95%	–
CC1=C(C(=O)O)N2C(=O)[C@@H](NC(=O)[C@H](N)c3ccccc3)[C@H]2SC1	inactive	–	-1.93%	–
O=C(C1CCCCC1)N1CC(=O)N2CCc3ccccc3C2C1 (stereo not given)	inactive	inactive	–	–
CCCC(=O)Nc1ccc(OCC(O)CNC(C)C)c(C(C)=O)c1 (stereo not given)	inactive	–	4.12%	–
CC[N+](C)(C)c1cccc(O)c1	inactive	inactive	–	–
Nc1ccc(O)c(C(=O)O)c1	inactive	–	2.37%	–
C1N2CN3CN1CN(C2)C3	inactive	inactive	–	–
Cc1[nH]c(=O)c(C#N)cc1-c1ccncc1	inactive	inactive	–	–
COc1cc2nc(N3CCN(C(=O)C4CCCO4)CC3)nc(N)c2cc1OC (stereo not given)	inactive	–	-6.28%	–
CNC1(C)C2CCC(C2)C1(C)C (stereo not given)	inactive	inactive	–	–
COc1cc2c(cc1OC)C(=O)C(CC1CCN(Cc3ccccc3)CC1)C2 (stereo not given)	inactive	–	-29.7%	–
CCCNCC(O)COc1ccccc1C(=O)CCc1ccccc1 (stereo not given)	inactive	20 µM (active) and 35.5 µM (active)	–	–
c1cnc2cc3c(cc2n1)C1CNCC3C1	inactive	–	-6.05% and -6%	–
CCn1cc(C(=O)O)c(=O)c2ccc(C)nc21	inactive	inactive	–	–
O=C(OC1C[C@H]2CC[C@@H](C1)[N+]21CCCC1)C(O)(c1ccccc1)c1ccccc1 (stereo not given in full)	inactive	–	-4.34%	–
CC1(C)O[C@@H]2[C@@H](CO[C@@]3(COS(N)(=O)=O)OC(C)(C)O[C@@H]23)O1	inactive	–	-8%	–
CCCCNC(=O)NS(=O)(=O)c1ccc(C)cc1	inactive	inactive	–	–
CC[C@H](C)C(=O)O[C@H]1C[C@@H](C)C=C2C=C[C@H](C)[C@H](CC[C@@H]3C[C@@H](O)CC(=O)O3)[C@H]21	inactive	inactive	–	–

Compound	Potency [1]	Potency [2]	activity change, negative = inhibition [2]	Potency [3]
CC1=NS(=O)(=O)c2cc(Cl)ccc2N1	inactive	inactive	–	–
CC/C=C(\C(=O)N[C@@H]1C(=O)N2C(C(=O)OCOC(=O)C(C)(C)C)=C(COC(N)=O)CS[C@H]12)c1csc(N)n1	inactive	–	-26.6%	–
O=C1[C@H](CC[C@H](O)c2ccc(F)cc2)[C@@H](c2ccc(O)cc2)N1c1ccc(F)cc1	inactive	–	1.63% and -17.2%	–
CC(N)C12CC3CC(CC(C3)C1)C2 (stereo not given)	inactive	–	-7.42%	–
NC12CC3CC(CC(C3)C1)C2	inactive	inactive	-26.7%	–
CCCN[C@H]1CCc2nc(N)sc2C1	inactive	inactive	-3.81%	–
Cc1ccc(C)c(OCCCC(C)(C)C(=O)O)c1	inactive	inactive	-8.37%	–
CS(=O)(=O)OCCCCOS(C)(=O)=O	inactive	inactive	-16.9%	–
Cc1ccccc1N1C(=O)c2cc(S(N)(=O)=O)c(Cl)cc2NC1C (stereo not given)	inactive	inactive	-97.4%	–
O=NN(CCCl)C(=O)NC1CCCCC1	inactive	inactive	-8.29%	–
Cc1oncc1C(=O)Nc1ccc(C(F)(F)F)cc1	8910 nM (active)	inactive	-15.8%	–
COC(=O)[C@@H]1CC2=CC(=O)CC[C@]2(C)[C@@]23O[C@@H]2C[C@@]2(C)[C@@H](CC[C@@]24CCC(=O)O4)[C@H]13	inactive	inactive	-17.3%	–
CN1CCC(=C2c3ccccc3C=Cc3ccccc32)CC1	inactive	–	-24.8%	192 nM (active)
NC(=O)OCC(COC(N)=O)c1ccccc1	inactive	inactive	-1.23%	–
COc1c(C)c2c(c(O)c1C/C=C(\C)CCC(=O)O)C(=O)OC2	inactive	1 µM (active)	–	482 nM (active)
CCOC(=O)c1ncn2c1CN(C)C(=O)c1cc(F)ccc1-2	inactive	inactive	-12.9%	–
N[C@@H]1CONC1=O	inactive	inactive	-2.51%	–
CC(=O)O[C@]1(C(C)=O)CC[C@H]2[C@@H]3C=C(C)C4=CC(=O)CC[C@]4(C)[C@H]3CC[C@@]21C	inactive	inactive	-12.1%	–
CC(C)(C)C(=O)OCOP(=O)(COCCn1cnc2c(N)ncnc21)OCOC(=O)C(C)(C)C	inactive	–	-90.1%	15.2 nM (active)
CN(C)CCc1c[nH]c2ccc(CS(=O)(=O)N3CCCC3)cc12	inactive	inactive	-5.24%	–
O=P(O)(O)C(O)(Cc1cccnc1)P(=O)(O)O	inactive	–	4.27% and -14.8%	–
